Our source for the AC50 and outcome values is PubChem BioAssay (EPA / NIEHS).

The AC50 is the concentration at which the activity in the assay is half-maximal.

Calls of active or inactive are those of the source. The calls were made as follows: active = hit-call score of the fitted dose curve at least 0.9, where 1 is the maximum; inactive = score below 0.9.

Conditions in all cases: mRNA level, 48 h; actives raise or lower the signal
Read-out in assay [1]: cysteine-aspartic acid protease (CASP8), CASP8 (gene 841)
As to the kind of experiment: LTEA_HepaRG_CASP8: Life Technologies and Expression Analysis (LTEA) Assay for cysteine-aspartic acid protease (CASP8) using HepaRG (AID 2283480). The method, boiled down:
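Concentration-response in duplicate up to 100 uM (half-log steps, 0.5% DMSO) on differentiated HepaRG cultures for 48 h. Expression change of CASP8 mRNA is determined by TaqMan qRT-PCR with housekeeping-gene normalization.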

Read-out in assay [2]: DNA damage-inducible transcript 3 (DDIT3), DDIT3 (gene 1649)
Put plainly: LTEA_HepaRG_DDIT3: Life Technologies and Expression Analysis (LTEA) Assay for DNA damage-inducible transcript 3 (DDIT3) using HepaRG (AID 2283488). In outline:
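Cells are human HepaRG liver cells treated for 48 h with eight half-log concentrations up to 100 uM in 0.5% DMSO. Transcript levels come from qRT-PCR normalized to three housekeeping genes, with activity fitted in both directions relative to vehicle.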

Read-out in assay [3]: Pro-epidermal growth factor (Homo sapiens) (UniProt P01133)
Put plainly: LTEA_HepaRG_EGF: Life Technologies and Expression Analysis (LTEA) Assay for Epidermal growth factor (EGF) using HepaRG (AID 2283489). The method, boiled down:
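EGF expression changes in human HepaRG cells are scored by bidirectional fitting relative to 0.5% DMSO controls. Chemicals are tested at eight half-log concentrations up to 100 uM for 48 h in serum-free induction medium.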

Read-out in assay [4]: Early growth response protein 1 (EGR1) transcription factor, EGR1 (gene 1958)
As to the kind of experiment: LTEA_HepaRG_EGR1: Life Technologies and Expression Analysis (LTEA) Assay for Early growth response protein 1 (EGR1) transcription factor using HepaRG (AID 2283490). The method, boiled down:
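EGR1 expression change in human HepaRG after 48 h chemical exposure, assessed by housekeeping-normalized qRT-PCR; concentration-response up to 100 uM, fitted in both directions against DMSO controls.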

Read-out in assay [5]: Ezrin (EZR), EZR (gene 7430)
As to the kind of experiment: LTEA_HepaRG_EZR: Life Technologies and Expression Analysis (LTEA) Assay for Ezrin (EZR) using HepaRG (AID 2283491). In outline:
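Gain or loss of EZR mRNA is scored relative to 0.5% DMSO in human HepaRG cultures treated 48 h with test chemicals in duplicate, eight half-log concentrations from 100 uM.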

Read-out in assay [6]: Fatty Acid-Binding Protein 1 (FABP1), FABP1 (gene 2168)
As to the kind of experiment: LTEA_HepaRG_FABP1: Life Technologies and Expression Analysis (LTEA) Assay for Fatty Acid-Binding Protein 1 (FABP1) using HepaRG (AID 2283494). In outline: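 Values reflect bidirectional concentration-response fitting of FABP1 mRNA change against 0.5% DMSO controls. Human HepaRG cultures received eight half-log doses (top 100 uM) for 48 h; expression quantified by TaqMan qRT-PCR with housekeeping-gene normalization.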

Read-out in assay [7]: Glutathione S-Transferase (GSTA2), GSTA2 (gene 2939)
Put plainly: LTEA_HepaRG_GSTA2: Life Technologies and Expression Analysis (LTEA) Assay for Glutathione S-Transferase (GSTA2) using HepaRG (AID 2283497). The method, boiled down: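 Oxidative-stress marker GSTA2 is quantified by TaqMan qRT-PCR in HepaRG cultures treated 48 h across an eight-point range to 100 uM. Expression is normalized to endogenous controls and compared with 0.5% DMSO vehicle.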

Read-out in assay [8]: Glutamate-cysteine ligase catalytic (GCLC), GCLC (gene 2729)
Put plainly: LTEA_HepaRG_GCLC: Life Technologies and Expression Analysis (LTEA) Assay for Glutamate-cysteine ligase catalytic (GCLC) using HepaRG (AID 2283498). In outline:
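Oxidative-stress marker GCLC is measured as mRNA change in human HepaRG liver cells after 48 h chemical treatment in 0.5% DMSO, eight concentrations from 100 uM. Activity is fitted bidirectionally against vehicle.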

Read-out in assay [9]: growth arrest and DNA damage 45 (GADD45G), GADD45G (gene 10912)
As to the kind of experiment: LTEA_HepaRG_GADD45G: Life Technologies and Expression Analysis (LTEA) Assay for growth arrest and DNA damage 45 (GADD45G) using HepaRG (AID 2283499). The method, boiled down:
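Human hepatic HepaRG line treated 48 h with chemicals (eight concentrations, half-log steps from 100 uM); transcript induction or repression of GADD45G scored by qRT-PCR versus DMSO vehicle.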

Read-out in assay [10]: Glutathione S-transferase M3 (GSTM3), GSTM3 (gene 2947)
Put plainly: LTEA_HepaRG_GSTM3: Life Technologies and Expression Analysis (LTEA) Assay for Glutathione S-transferase M3 (GSTM3) using HepaRG (AID 2283501). In outline: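 Changes in GSTM3 expression, an oxidative-stress marker, were scored by bidirectional curve fitting against 0.5% DMSO vehicle. Human HepaRG cultures received chemicals for 48 h in duplicate, highest concentration 100 uM with half-log dilutions.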

Read-out in assay [11]: Cytochrome P450 (CYP2B6), CYP2B6 (gene 1555)
As to the kind of experiment: LTEA_HepaRG_CYP2B6: Life Technologies and Expression Analysis (LTEA) Assay for Cytochrome P450 (CYP2B6) using HepaRG (AID 2283481). The method, boiled down:
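Using 48 h treatment of HepaRG cells in serum-free induction medium, concentrations spanned half-log steps from 100 uM in 0.5% DMSO vehicle. CYP2B6 mRNA induction or loss is scored by qRT-PCR against DMSO.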

Read-out in assay [12]: Cytochrome P450 2C19 (Homo sapiens) (UniProt P33261)
Put plainly: LTEA_HepaRG_CYP2C19: Life Technologies and Expression Analysis (LTEA) Assay for CYP2C19 using HepaRG (AID 2283482). The method, boiled down:
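Human HepaRG liver cells received test chemicals for 48 h (highest 100 uM, half-log dilutions in 0.5% DMSO). CYP2C19 mRNA induction or loss is read by multiplexed qRT-PCR and fitted in both directions versus vehicle.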

Read-out in the next assay: CYP2C8 (gene 1558)
Put plainly: LTEA_HepaRG_CYP2C8: Life Technologies and Expression Analysis (LTEA) Assay for CYP2C8 using HepaRG (AID 2283483). In outline: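 This is a transcriptional endpoint in HepaRG cultures: 48 h exposure, highest concentration 100 uM. CYP2C8 mRNA is quantified by TaqMan qRT-PCR.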

Read-out in the next assay: CYP2C9 (gene 1559)
As to the kind of experiment: LTEA_HepaRG_CYP2C9: Life Technologies and Expression Analysis (LTEA) Assay for CYP2C9 using HepaRG (AID 2283484). In outline:
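Eight-point concentration-response (highest 100 uM, half-log dilutions) in HepaRG cells for 48 h; CYP2C9 expression by qRT-PCR normalized to ACTB, GAPDH, POLR2A. Bidirectional fit, DMSO baseline.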

Read-out in the next assay: CYP2E1 (gene 1571)
As to the kind of experiment: LTEA_HepaRG_CYP2E1: Life Technologies and Expression Analysis (LTEA) Assay for CYP2E1 using HepaRG (AID 2283485). In outline:
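Readout is qRT-PCR of CYP2E1 mRNA, normalized to three housekeeping genes and fitted bidirectionally against 0.5% DMSO. HepaRG cells were dosed 48 h at eight concentrations, highest 100 uM with half-log dilutions.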

Read-out in another assay: CYP4A11 (gene 1579)
Put plainly: LTEA_HepaRG_CYP4A11: Life Technologies and Expression Analysis (LTEA) Assay for CYP4A11 using HepaRG (AID 2283486). The method, boiled down: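 Readout is CYP4A11 mRNA induction or suppression (qRT-PCR, ACTB/GAPDH/POLR2A normalization) in human HepaRG cells after 48 h chemical treatment, concentrations to 100 uM in 0.5% DMSO, fitted bidirectionally against vehicle.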

Read-out in assay [13]: Cytochrome P450 3A4 (Homo sapiens) (UniProt P08684)
Put plainly: LTEA_HepaRG_CYP3A4: Life Technologies and Expression Analysis (LTEA) Assay for CYP3A4 using HepaRG (AID 2283487). The method, boiled down:
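In a human hepatic line (HepaRG), duplicate wells were treated 48 h with up to 100 uM chemical in half-log dilutions. Endpoint: CYP3A4 mRNA induction or loss relative to 0.5% DMSO vehicle, by qRT-PCR.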

Read-out in assay [14]: Cytochrome P450 3A7 (Homo sapiens) (UniProt P24462)
Put plainly: LTEA_HepaRG_CYP3A7: Life Technologies and Expression Analysis (LTEA) Assay for CYP3A7 using HepaRG (AID 2283492). In outline: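 Cells were thawed, plated, cultured 48 h, then treated for a further 48 h with chemicals (eight-point half-log series from 100 uM, 0.5% DMSO). RNA was isolated and CYP3A7 expression quantified by qRT-PCR normalised to ACTB, GAPDH and POLR2A.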

Read-out in another assay: CYP3A5 (gene 1577)
Put plainly: LTEA_HepaRG_CYP3A5: Life Technologies and Expression Analysis (LTEA) Assay for CYP3A5 using HepaRG (AID 2283493). In outline:
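Human HepaRG hepatic cells receive 48 h chemical treatment at eight concentrations (half-log steps from 100 uM) in 0.5% DMSO. Expression of CYP3A5 is quantified by Fluidigm qRT-PCR and normalized to three reference genes.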

Read-out in assay [15]: Cytochrome P450 7A1 (Homo sapiens) (UniProt P22680)
As to the kind of experiment: LTEA_HepaRG_CYP7A1: Life Technologies and Expression Analysis (LTEA) Assay for Cytochrome P450 7A1 (CYP7A1) using HepaRG (AID 2283496). In outline:
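HepaRG, 48 h exposure, 8-pt half-log series from 100 uM, 0.5% DMSO vehicle, duplicates. Readout: TaqMan qRT-PCR mRNA vs three housekeeping genes; bidirectional curve fit against DMSO baseline.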

Sequence of Cytochrome P450 3A7 (Homo sapiens) (P24462 whole entry, looked up): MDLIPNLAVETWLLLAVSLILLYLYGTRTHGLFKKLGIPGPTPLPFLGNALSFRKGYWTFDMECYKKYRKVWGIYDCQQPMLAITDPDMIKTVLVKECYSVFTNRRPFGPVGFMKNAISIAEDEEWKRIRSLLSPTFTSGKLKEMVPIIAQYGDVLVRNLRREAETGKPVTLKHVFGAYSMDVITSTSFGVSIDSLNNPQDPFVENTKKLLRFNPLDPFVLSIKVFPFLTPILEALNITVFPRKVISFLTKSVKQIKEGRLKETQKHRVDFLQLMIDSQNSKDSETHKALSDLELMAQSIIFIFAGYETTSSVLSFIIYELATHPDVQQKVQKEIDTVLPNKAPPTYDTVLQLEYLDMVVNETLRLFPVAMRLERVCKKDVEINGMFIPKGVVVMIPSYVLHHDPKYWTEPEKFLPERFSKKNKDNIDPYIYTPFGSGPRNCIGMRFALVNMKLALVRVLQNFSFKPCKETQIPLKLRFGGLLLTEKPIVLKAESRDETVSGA
Sequence of Cytochrome P450 3A4 (Homo sapiens) (P08684 whole entry, looked up): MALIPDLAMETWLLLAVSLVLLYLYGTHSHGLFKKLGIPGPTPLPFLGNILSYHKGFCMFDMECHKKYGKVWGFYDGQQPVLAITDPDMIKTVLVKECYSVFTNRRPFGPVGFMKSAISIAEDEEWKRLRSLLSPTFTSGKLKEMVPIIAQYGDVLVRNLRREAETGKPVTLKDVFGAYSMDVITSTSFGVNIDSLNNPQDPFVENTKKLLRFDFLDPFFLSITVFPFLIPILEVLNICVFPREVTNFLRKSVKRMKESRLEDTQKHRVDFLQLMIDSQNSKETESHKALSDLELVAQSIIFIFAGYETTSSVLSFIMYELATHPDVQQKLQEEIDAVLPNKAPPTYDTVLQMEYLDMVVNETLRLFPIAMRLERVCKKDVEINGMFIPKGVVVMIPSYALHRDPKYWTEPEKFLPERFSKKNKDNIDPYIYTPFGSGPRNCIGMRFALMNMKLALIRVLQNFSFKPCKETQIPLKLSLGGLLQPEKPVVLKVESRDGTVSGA
Sequence of Cytochrome P450 2C19 (Homo sapiens) (P33261 whole entry, looked up): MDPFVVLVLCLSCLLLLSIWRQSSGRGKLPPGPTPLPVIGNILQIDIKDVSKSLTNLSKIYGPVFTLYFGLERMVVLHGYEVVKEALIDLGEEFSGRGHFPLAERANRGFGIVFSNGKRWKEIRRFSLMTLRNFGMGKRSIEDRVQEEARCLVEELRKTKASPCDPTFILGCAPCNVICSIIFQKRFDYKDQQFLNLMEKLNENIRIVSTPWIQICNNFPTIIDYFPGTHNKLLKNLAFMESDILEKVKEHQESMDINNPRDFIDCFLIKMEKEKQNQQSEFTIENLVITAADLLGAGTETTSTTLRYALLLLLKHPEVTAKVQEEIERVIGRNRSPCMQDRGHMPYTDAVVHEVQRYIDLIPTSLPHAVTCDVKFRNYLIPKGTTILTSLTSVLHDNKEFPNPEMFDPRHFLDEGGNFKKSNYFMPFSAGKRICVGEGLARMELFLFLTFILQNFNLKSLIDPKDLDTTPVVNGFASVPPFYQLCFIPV

Regarding `C[C@@H]1C[C@@H]([C@H](O)CC2CC(=O)NC(=O)C2)C(=O)[C@@H](C)C1`, the AC50 in assay [1] is 79.9 µM (active); in assay [3], 2.36 µM (active); in assay [4] it was 91.8 µM (active); in assay [5] it was 10.8 µM (active); in assay [6], 13.2 µM (active); in assay [7], 26.6 µM (active). Moreover, the figures for the half-maximal activity concentration (AC50) in assay [8], in assay [9] and in [10] were 33.3 µM (active), 2.24 µM (active) and 5.85 µM (active), respectively. Further, the compound was called inactive in assay [2].

For `ClC1(Cl)C2(Cl)C3(Cl)C4(Cl)C(Cl)(Cl)C5(Cl)C3(Cl)C1(Cl)C5(Cl)C24Cl` (stereo not drawn), the outcome (in assay [1]; in the assay with CYP2C8 (gene 1558); with CYP2C9 (gene 1559); in assay [2]; in assay [3]; in [4]) was inactive. Besides, the call (in assay [5]; with CYP3A5 (gene 1577); in assay [15]; in [7]; in assay [8]; in [9]) was inactive. For the same compound, the compound was classed as inactive in assay [10]. Moreover, the AC50 is 0.73 µM (active) in assay [11]; 3.41 µM (active) in [12]; 4.06 µM (active) with CYP2E1 (gene 1571); 20 µM (active) in the assay with CYP4A11 (gene 1579); 4.01 µM (active) in assay [13]; 4.64 µM (active) in [14]. For the same compound, the concentration at half-maximal activity (AC50) in assay [6] was 3.49 µM (active).

Take `CC(C)(C)c1cc(O)ccc1O`: the call (in [1]; in assay [11]; in assay [12]; in the assay with CYP2C8 (gene 1558); with CYP2C9 (gene 1559); with CYP2E1 (gene 1571)) was inactive. In addition, the result (with CYP4A11 (gene 1579); in assay [13]; in assay [2]; in [3]; in assay [4]; in [5]) was inactive. Moreover, the compound was called inactive (in [14]; with CYP3A5 (gene 1577); in [6]; in [15]; in assay [7]; in [8]). Moreover, the compound was classed as inactive in assay [9] and in assay [10].

With `C=C(C)C(=O)[O][Sn]([CH2]CCC)([CH2]CCC)[CH2]CCC`, the compound was classed as inactive (in assay [1]; with CYP2C9 (gene 1559); in the assay with CYP2E1 (gene 1571); in assay [4]; in assay [6]; in [7]). Also, the compound was called inactive in assay [10]. The concentration at half-maximal activity (AC50) in assay [11] is 2.33 µM (active); in assay [12], 2.64 µM (active); in the assay with CYP2C8 (gene 1558), 2.38 µM (active); with CYP4A11 (gene 1579), 1.49 µM (active); in assay [13], 2.52 µM (active); in assay [2], 92.4 µM (active). Further, the concentration at half-maximal activity (AC50) in assay [5] was 93.5 µM (active); in assay [14] it was 2.71 µM (active); with CYP3A5 (gene 1577), 4.68 µM (active); in assay [8] it was 4.01 µM (active); in assay [9], 1.21 µM (active).
